Hit rate of the full screen: of about 65,000 compounds, about 3,600 (5.5%) were called active.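 Rule for the calls: active = at 10 µM, mean starting fluorescence two-fold or more over control wells; inactive = the rest.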 The full list was thinned out, with actives kept by preference.

A short description of this experiment: intrinsic fluorescence of library compounds, ex339/em460 – biochemical, MLSMR library, data from DPM-DC assay, artefact control, profiling panel (AID 709).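 Note: signal is the first read of a kinetic run.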 The note with it: compound autofluorescence, ex339/em460 nm, NADH buffer; at 10 µM; stronger effect = higher value; 1 = no-compound wells, NADH background.
Regarding `COc1ccc(C(=O)c2oc3ccc(Br)cc3c2NC(C)=O)cc1`, the fluorescence fold increase was 1.11 (inactive).
The value for `CC(C)CNC(=O)C1CCCN(S(=O)(=O)c2ccc(-n3cnnn3)cc2)C1` (stereo not given) was 1.07 (inactive); that for `O=C(c1cccs1)N1CCC(c2nc3ccccc3s2)CC1` was 1.04 (inactive).
The value for `O=C1C=C(NCCNc2c(F)c(F)c(CO)c(F)c2F)CCC1` was 1.14 (inactive); that for `COCCn1nnnc1CN1CCC(NC(=O)Nc2cccc(OC)c2)CC1` was 1.05 (inactive).
To `CN1CCN(Cc2nc3c(c(=O)n(C)c(=O)n3C)n2Cc2cccc3ccccc23)CC1` belongs 1.12 (inactive); to `Cc1cccc2cc(CN(Cc3nnnn3Cc3ccccc3)C3CCCC3)c(=O)[nH]c12`, 1.03 (inactive); to `O=C(COc1ccc2c3c(c(=O)oc2c1)CCC3)NC1CCCCC1`, 2.13 (active).
`COc1ccc(-c2ccnc(SCC(=O)N3CCOCC3)n2)cc1`: the fluorescence fold increase is 1.54 (inactive).
To `CCOc1ccc2nc(NCCNS(=O)(=O)c3ccccc3)c(C#N)cc2c1` belongs 3.3 (active).
In the case of `Fc1c(F)c(C(F)(F)F)c(F)c(F)c1N1CCN(c2ccc3nnc(C(F)(F)F)n3n2)CC1`, the fluorescence fold increase was 1.93 (inactive).
Consider `O=C(NC1CCCC1)c1ccc(Br)s1`, for which the fluorescence fold increase was 1.08 (inactive).
To `CCOC(=O)c1[nH]cnc1C(=O)NC1CCCCC1` belongs 1.07 (inactive).
To `CC(=O)OCc1cc2cc(C)ccc2[nH]c1=O` belongs 1.43 (inactive); to `CCOC(=O)CSc1nnc(NC(=O)c2cccc(S(=O)(=O)N3CCCC3)c2)s1`, 1.07 (inactive).
To `CCc1ccc2oc(=O)cc(CN3CCCCC3C)c2c1` (stereo not given) belongs 1.11 (inactive).
As to `O=C(CSc1nc(-c2ccco2)cc(C(F)(F)F)n1)N1CCc2ccccc2C1`, the fluorescence fold increase is 1.1 (inactive).
Take `CC(=O)Nc1ccc(-c2cn3cccnc3n2)cc1`: the fluorescence fold increase was 5.32 (active).
To `COc1ccc(CNC(=O)c2cc3c(=O)n4ccccc4nc3n(CC3CCCO3)c2=N)cc1` (stereo not given) belongs 1.91 (inactive); to `CCCCOC(=O)c1ccc(N2C(=O)CC(N3CCN(C/C=C/c4ccccc4)CC3)C2=O)cc1` (stereo not given), 1.12 (inactive).
Regarding `COCCCNC(=O)c1c(F)c(F)c(F)c(F)c1F`, the fluorescence fold increase is 1.04 (inactive).
The value for `O=C1c2ccccc2-c2ncnc3c(N4CCOCC4)cc(N4CCOCC4)c1c23` was 1.04 (inactive).
Regarding `CC1CCc2c(sc(NC(=O)c3ccc(Cn4cc(Br)cn4)o3)c2C(N)=O)C1` (stereo not given), the fluorescence fold increase was 3.78 (active).
The value for `Fc1ccc2[nH]c3c(N4CCSCC4)ncnc3c2c1` was 1.68 (inactive); that for `O=C(c1cc(-c2cccs2)on1)N1CCCCC1` was 1.16 (inactive).
`Cc1ccc2nc(-c3ccc(SCC(=O)Nc4cc(C)on4)nc3)[nH]c2c1`: the fluorescence fold increase was 3.38 (active).
On to `CCOc1ccc(OCC)c(NC(=O)CSc2nnc(Cn3cnc4ccccc43)n2C)c1`, for which the fluorescence fold increase was 1.12 (inactive).
To `O=C(NCc1ccccn1)c1cc2ccccc2oc1=O` belongs 1.48 (inactive); to `O=C(N1CCOCC1)N(Cc1ccccc1)c1ccccn1`, 1.08 (inactive).
Consider `Cn1c(CNc2nc(-c3ccccc3)cs2)nnc1SCC(=O)c1ccccc1`, for which the fluorescence fold increase is 1.05 (inactive).
The value for `Cc1ccc(C(C(=O)NCc2ccco2)N(CC2CCCO2)C(=O)Cn2nnc3ccccc32)cc1` (stereo not given) was 0.88 (inactive); that for `Cc1noc(C)c1CSc1nnc2ccc3ccccc3n12` was 1.17 (inactive).
To `COc1cccc(-c2nnc(N(C)C(=O)c3ccno3)s2)c1` belongs 1.38 (inactive).
The value for `CC(C)C1C2=C(CC(C)(C)CC2=O)ON1c1ccccc1` (stereo not given) was 1.9 (inactive); that for `Cc1ccc(S(=O)(=O)c2c(N)n(C)c3nc4ccccc4nc23)cc1` was 3.95 (active); that for `O=C(CC1N=C2c3ccccc3N=C(SCc3ccccc3Cl)N2C1=O)NCc1ccco1` (stereo not given) was 1.58 (inactive).
`CN(C(=O)c1ccccn1)c1nnc(-c2ccccn2)s1`: the fluorescence fold increase was 3.72 (active).
To `Cn1c(C(=O)NCCCN2CCCCC2)cc2sccc21` belongs 1.19 (inactive).
To `Cc1c(C)c2cc3c4c(oc3c(C)c2oc1=O)CCCC4` belongs 1.64 (inactive); to `Cc1nonc1NC(=O)c1ccccc1Br`, 1.01 (inactive).
The value for `CCc1nc(Nc2ccc3nccnc3c2)c2oc3ccccc3c2n1` was 2.54 (active).
On to `CSc1nc(N)c(C#N)c(-c2ccccc2Cl)c1C#N`, for which the fluorescence fold increase was 1.19 (inactive).
To `O=C1CCCC2=C1C(c1cccs1)n1nc(SCc3ccccc3)nc1N2` (stereo not given) belongs 2.52 (active).
The value for `COc1ccc2oc(=O)c(C(=O)N3CCN(c4ccccc4F)CC3)cc2c1` was 1.41 (inactive); that for `COc1ccc(-c2nc(CS(=O)CC(=O)NCc3ccccn3)c(C)o2)cc1` (stereo not given) was 1 (inactive).
To `Cc1cc(C(=O)CC#N)c(C)n1CC(F)(F)F` belongs 1.05 (inactive); to `Cc1ccc(-n2nc3c(c2NC(=O)CCC2CCCCC2)CS(=O)C3)cc1` (stereo not given), 1.14 (inactive).
Consider `O=S(=O)(O)CCN1CCOCC1`, for which the fluorescence fold increase is 1.15 (inactive).
The value for `O=C(CSc1nc(-c2ccco2)cc(C(F)(F)F)n1)NCc1cccs1` was 1.14 (inactive); that for `CCOc1nc(-c2ccc(OC)cc2)ccc1-c1noc(-c2cc(OC)c(OC)c(OC)c2)n1` was 3.92 (active).
To `O=C1NC2(CCCCC2)N=C1c1ccccc1` belongs 1.08 (inactive); to `CCC(C)(C)n1nnnc1C(c1cccs1)N1CCN(c2nc3ccccc3s2)CC1` (stereo not given), 1.35 (inactive).
Take `CC(C)(O)C#Cc1ccc(C(=O)N2CCC(C(N)=O)(N3CCCCC3)CC2)cc1`: the fluorescence fold increase is 1.1 (inactive).
`Fc1ccc(-c2ccc(-c3nn4c(-c5ccco5)nnc4s3)o2)cc1`: the fluorescence fold increase is 1.49 (inactive).
Consider `COC(=O)c1cn(C)c2ccc(S(=O)(=O)N3CC(C)CC(C)C3)cc2c1=O` (stereo not given), for which the fluorescence fold increase was 0.95 (inactive).
To `O=C1C(C=NCC2CCCO2)=C(O)c2ccccc21` (stereo not given) belongs 1.09 (inactive).
To `Cc1ccc(S(=O)(=O)c2nc(NCCCn3ccnc3)sc2Cl)cc1` belongs 1.12 (inactive).
The value for `CCOc1ccc2[nH]c(=O)c(CN(Cc3nnnn3CCc3ccccc3)CC3CCCO3)cc2c1` (stereo not given) was 1.82 (inactive); that for `CC1CN(C2CCN(C(=O)COc3ccccc3)CC2)CC(C)O1` (stereo not given) was 1.1 (inactive); that for `CCOc1ccc(CCNC(=O)C2CCN(c3ccc(N4CCOCC4)nn3)CC2)cc1OCC` was 4.91 (active).
For the compound `CC(C)(C)NC(=O)C(c1ccco1)N(Cc1ccc2c(c1)OCO2)C(=O)Cn1nnc2ccccc21` (stereo not given), the fluorescence fold increase is 1.1 (inactive).
To `Cc1cccn2c(=O)c3cc(C#N)c(=O)n(CCCN4CCOCC4)c3nc12` belongs 3.03 (active); to `COc1ccc(OC)c(NC(=O)CSc2nc(N)c(-c3ccccc3)c(=O)[nH]2)c1`, 1.08 (inactive); to `CCOC(=O)c1cc2n(c1C)-c1ccccc1C2=O`, 1.02 (inactive).
The value for `CCc1cc(=O)oc2cc(OCC(=O)N3CCCc4ccccc43)ccc12` was 1.26 (inactive).

Values taken from PubChem BioAssay AID709 (SRMLSC, 2007).
